This note sets out measurements from PubChem BioAssay (NCATS).

Experiment [1] in a line: Quantitative High-Throughput drug screen in 47 multiple myeloma cell lines against the NCATS MIPE library collection: FR4_PLB cell viability assay (AID 1918924; note: nearly all actives have a fitted effect of over 35% in size). In a few lines: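 We plated 500 myeloma cells per well, pinned in MIPE 4.0 compounds, and incubated for 48 hours at 37C. ATP was then quantified with CellTiter-Glo, with DMSO and media-only wells defining 100% and 0%.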

The nature of experiment [2]: Quantitative High-Throughput drug screen in 47 multiple myeloma cell lines against the NCATS MIPE library collection: ARP1_JJKsccF8 cell viability assay (AID 1918928; note: nearly all actives have a fitted effect of over 40% in size). The gist of the method:
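Viability screen: myeloma cells (500/well) incubated 48 h at 37 °C, humidified 5% CO2, with pinned library compounds; CellTiter-Glo added, luminescence read; DMSO wells set 100%, medium-only wells 0%.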

Experiment [3] can be described thus: Quantitative High-Throughput drug screen in 47 multiple myeloma cell lines against the NCATS MIPE library collection: AMO1_DSMZ cell viability assay (AID 1918927; note: nearly all actives have a fitted effect of over 30% in size). The gist of the method: (§1)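 Myeloma cells (500 per well) were exposed to MIPE 4.0 compounds by pin transfer and incubated 48 hours at 37C, 5% CO2. Viability was read as ATP by CellTiter-Glo luminescence, normalised to DMSO (100%) and media-only (0%) wells.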

The nature of experiment [4]: Quantitative High-Throughput drug screen in 47 multiple myeloma cell lines against the NCATS MIPE library collection: ARD_JJKsccE7 cell viability assay (AID 1918929). In a few lines: as §1
A short description of experiment [5]: Quantitative High-Throughput drug screen in 47 multiple myeloma cell lines against the NCATS MIPE library collection: EJM_DSMZ cell viability assay (AID 1918926; note: nearly all actives have a fitted effect of over 30% in size). The gist of the method:
as §1

Experiment [6] can be described thus: Quantitative High-Throughput drug screen in 47 multiple myeloma cell lines against the NCATS MIPE library collection: Delta47_JCRB cell viability assay (AID 1918925; note: nearly all actives have a fitted effect of over 45% in size). The gist of the method: as §1

The structures appear in SMILES notation. Inconclusive results are not listed. Activity calls are given as the source filed them. Calls come from the whole dose curve; as a rule, active = well fitted cell-killing curve with a large enough effect; inconclusive = small, poorly fitted or top-dose-only effect, or effect the other way; inactive = no such curve, though single readings can be large or run the other way.
Potency is the fitted concentration of half-maximal effect.

On to `OC[C@H]1OC(O)C[C@@H](O)[C@H]1O` (stereo not given in full), for which the Potency result in experiment [1] and in experiment [2] was “inactive” throughout.
Regarding `C[C@@H]1C(=O)O[C@H]2CC34[C@H]5C[C@@H](C(C)(C)C)C36[C@H](OC(=O)[C@@H]6O)O[C@@]4(C(=O)O5)[C@]21O` (stereo not given in full), the Potency entry in experiment [1], in experiment [3], in experiment [2] and in experiment [4] was “inactive” throughout.
For the compound `CC1(C)O[C@@H]2C[C@H]3[C@@H]4CCC5=CC(=O)C=C[C@]5(C)[C@@H]4[C@@H](O)C[C@]3(C)[C@]2(C(=O)CO)O1`, the Potency result in experiment [1] and in experiment [5] was “inactive” in each case. Also, the Potency in experiment [2] was 0.0372 µM (active); in experiment [4], 0.0053 µM (active).
Regarding `C=CC1=C(C(=O)O)N2C(=O)[C@@H](NC(=O)C(=NO)c3csc(N)n3)[C@H]2SC1`, the Potency entry in experiment [1], in experiment [5] and in experiment [2] was “inactive” in each case.
Take `CC(C)Oc1ccc(C(=O)N[C@H](CNC(=O)CN(C)C)Cc2ccc(-c3cn4cccc([C@H](C)O)c4n3)cc2)cc1Cl`: the Potency was 0.148 µM (active) in experiment [1], 0.332 µM (active) in experiment [3], 0.935 µM (active) in experiment [2] and 0.264 µM (active) in experiment [4].
Turning to `C=CC(=O)Nc1cccc(Nc2nc(NC3CCC(N(C)C)CC3)nc3c2ncn3C(C)C)c1` (stereo not given), the results for the Potency in experiment [1], in experiment [2] and in experiment [4] were 0.235 µM (active), 0.743 µM (active) and 0.0105 µM (active), respectively.
As for `O=C1c2c(O)cccc2[C@@H]([C@@H]2O[C@H](CO)[C@@H](O)[C@H](O)[C@H]2O)c2cc(CO)cc(O)c21`, the Potency result in experiment [1], in experiment [3], in experiment [2] and in experiment [4] was “inactive” in each case.
In the case of `CN1CCCN(C(=O)c2cccc(-c3ccc(C=C4C(=O)Nc5ccc(Cl)cc54)o3)c2)CC1`, the Potency is 26.4 µM (active) in experiment [1], 16.6 µM (active) in experiment [2] and 8.33 µM (active) in experiment [4].
For `O=c1ccn([C@@H]2O[C@H](CO)[C@H](O)[C@@H]2F)c(=O)[nH]1` the same measures were “inactive”, “inactive” and “inactive”.
`Cc1ccc(-n2[nH]c(C)c(N=Nc3cccc(-c4cccc(C(=O)O)c4)c3O)c2=O)cc1C`: the Potency in experiment [1] is 20.9 µM (active). Moreover, the Potency entry in experiment [4] is “inactive”.
For `COc1cc(C)c(C=CC(C)=CC=CC(C)=CC(=O)O)c(C)c1C`, the Potency entry in experiment [1], in experiment [3], in experiment [2] and in experiment [4] was “inactive” in each case.
`Nc1nc(=O)n([C@H]2C[C@H](O)[C@@H](CO)O2)cc1F`: the Potency result in experiment [1], in experiment [5] and in experiment [4] was “inactive” each time. The Potency in experiment [2] was 0.526 µM (active).
Turning to `O=C(Nc1cccc(Nc2ncc(Br)c(NCCc3cnc[nH]3)n2)c1)N1CCCC1`, the figures for the Potency in experiment [6], in experiment [5] and in experiment [2] were 4.18 µM (active), 16.6 µM (active) and 18.7 µM (active), respectively. Also, in experiment [3], the Potency result was “inactive”.
Turning to `CC(=O)[C@]1(O)Cc2c(O)c3c(c(O)c2[C@@H](O[C@H]2C[C@H](N)[C@@H](O)[C@H](C)O2)C1)C(=O)c1ccccc1C3=O`, the Potency was 0.469 µM (active) in experiment [1], 0.118 µM (active) in experiment [5], 0.264 µM (active) in experiment [2] and 3.32 µM (active) in experiment [4].
For `Cn1cc(-c2cnn3c(N)c(Br)c([C@H]4CCCNC4)nc23)cn1` the same measures were 0.132 µM (active), 0.372 µM (active), 3.32 µM (active) and 1.05 µM (active).
For `C[C@H](NCc1ccc(OCc2cccc(F)c2)cc1)C(N)=O`, the Potency in experiment [1] was 16.6 µM (active); in experiment [3], 9.35 µM (active); in experiment [2], 7.43 µM (active); in experiment [4], 5.26 µM (active).
As to `CC(=O)C1=C(O)C=C2Oc3c(C(C)=O)c(O)c(C)c(O)c3C2(C)C1=O` (stereo not given), the Potency entry in experiment [1], in experiment [5] and in experiment [2] was “inactive” each time.
Consider `Cc1onc(-c2ccccc2)c1C(=O)N[C@@H]1C(=O)N2[C@@H](C(=O)O)C(C)(C)S[C@@H]12`, for which the Potency entry in experiment [1], in experiment [5] and in experiment [4] was “inactive” throughout.
In the case of `CN1[C@H]2CC(OC(=O)[C@@H](CO)c3ccccc3)C[C@H]1[C@H]1O[C@H]12` (stereo not given in full), the Potency result in experiment [1], in experiment [3], in experiment [2] and in experiment [4] was “inactive” each time.
With `NC(=O)c1ncn([C@@H]2O[C@H](CO)[C@@H](O)[C@@H]2O)c1N`, the Potency result in experiment [1], in experiment [3], in experiment [2] and in experiment [4] was “inactive” throughout.
`C[C@@]12C[C@@]3(O)O[C@@H](O1)[C@]1(COC(=O)c4ccccc4)[C@@H]3C[C@@]12O[C@@H]1O[C@H](CO)[C@@H](O)[C@H](O)[C@@H]1O`: the Potency result in experiment [1], in experiment [3] and in experiment [4] was “inactive” in each case.
Turning to `C[C@](Cc1c[nH]c2ccccc12)(NC(=O)OC1C2CC3CC(C2)CC1C3)C(=O)NC[C@H](NC(=O)CCC(=O)O)c1ccccc1` (stereo not given in full), the Potency result in experiment [1], in experiment [5] and in experiment [2] was “inactive” each time.
Take `CC(=O)ON=C1C(c2c(O)[nH]c3cc(Br)ccc23)=Nc2ccccc21`: the Potency is 5.26 µM (active) in experiment [6]; 11.8 µM (active) in experiment [5]; 1.87 µM (active) in experiment [3]; 10.5 µM (active) in experiment [2]; 5.26 µM (active) in experiment [4].
On to `Nc1ncn([C@@H]2O[C@H](CO)[C@@H](O)[C@@H]2O)c(=O)n1`, for which the Potency in experiment [1] is 4.69 µM (active); in experiment [5], 13.2 µM (active); in experiment [2], 5.26 µM (active); in experiment [4] it was 2.35 µM (active).
Take `O=C(NC1CC1)c1cccc(-c2ccc3c(NC(=O)C4CC4)n[nH]c3c2)c1`: the Potency in experiment [1] is 2.09 µM (active); in experiment [2], 14.8 µM (active).
In the case of `CCCCCCCN(CC)CCCC(O)c1ccc(NS(C)(=O)=O)cc1` (stereo not given), the Potency result in experiment [1] and in experiment [2] was “inactive” throughout. In addition, the Potency in experiment [3] is 23.5 µM (active); in experiment [4] it was 20.9 µM (active).
On to `CC(=O)SCC(Cc1ccccc1)C(=O)NCC(=O)OCc1ccccc1` (stereo not given), for which the Potency in experiment [1] is 18.7 µM (active); in experiment [3], 3.72 µM (active); in experiment [2] it was 2.35 µM (active); in experiment [4] it was 8.33 µM (active).
